{"source": "ChEMBL document CHEMBL3988442", "about": "“University of Dundee, Small-Polar-MMV Screening Library” (2021)", "tested_on": "Leishmania donovani", "assay": "Leishmania intramacrophage assay", "format": "functional, organism-based", "parameters": "scale not given: in the data most compounds retested in dose-response had high values", "note": "The whole screen tested about 69,000 compounds, of which about 1,000 (1.4%) showed an effect of 50% or more. The list comes from a sample in which strong results are over-represented; it also holds similar structures and randomly drawn compounds.", "data": [{"compound": "O=C(O)C(F)(F)F.O=S(=O)(c1ccccc1)N1CCC2(CCCN2Cc2cccc(Cl)c2)C1", "note": "(stereo not drawn)", "values": [{"measurement": "Percent Effect", "setting": "30.3 µM, […]", "value": 27.63, "unit": "%"}]}, {"compound": "NC(=O)C1CCCN(S(=O)(=O)c2cnn(-c3ccccc3)c2)C1", "note": "(stereo not drawn)", "values": [{"measurement": "Percent Effect", "setting": "30.3 µM, […]", "value": 13.13, "unit": "%"}]}, {"compound": "CC(=O)c1ccc(N2CCCC(CO)(Cc3ccccc3C)C2)nc1", "note": "(stereo not drawn)", "values": [{"measurement": "Percent Effect", "setting": "30.3 µM, […]", "value": 44.66, "unit": "%"}]}, {"compound": "CC(C)C(=O)N1CC[C@H]2N(C)CC[C@@]2(C(=O)Nc2cccnc2)CC1.O=C(O)C(F)(F)F.O=C(O)C(F)(F)F", "values": [{"measurement": "Percent Effect", "setting": "30.3 µM, […]", "value": 36.27, "unit": "%"}]}, {"compound": "CSCCC(O)C(=O)N1CCC(OCc2cccnc2)CC1", "note": "(stereo not drawn)", "values": [{"measurement": "Percent Effect", "setting": "30.3 µM, […]", "value": -15.88, "unit": "%"}]}, {"compound": "FC1(F)CCN(Cc2ccncc2)CC12CCN(c1cccnc1)C2.O=C(O)C(F)(F)F.O=C(O)C(F)(F)F.O=C(O)C(F)(F)F", "note": "(stereo not drawn)", "values": [{"measurement": "Percent Effect", "setting": "30.3 µM, […]", "value": 38.61, "unit": "%"}]}, {"compound": "CN(C)CC1(O)CCCN(c2noc(-c3ccccc3)n2)CC1", "note": "(stereo not drawn)", "values": [{"measurement": "Percent Effect", "setting": "30.3 µM, […]", "value": 2.473, "unit": "%"}]}, {"compound": "CCC(OC)C(=O)NCc1cc2n(n1)CCCN(C1CCCCC1)C2", "note": "(stereo not drawn)", "values": [{"measurement": "Percent Effect", "setting": "30.3 µM, […]", "value": 1.469, "unit": "%"}]}, {"compound": "Cc1c(-c2ccccc2)nc2c(c(C)c(C)n2CCN(C)C)c1N", "values": [{"measurement": "Percent Effect", "setting": "30.3 µM, […]", "value": 99.06, "unit": "%"}]}, {"compound": "Cc1ccccc1C(CNc1ncnc2c1CCNC2)N(C)C", "note": "(stereo not drawn)", "values": [{"measurement": "Percent Effect", "setting": "30.3 µM, […]", "value": -14.27, "unit": "%"}]}, {"compound": "Cn1cc(C2CC(=O)NC23CCN(C(=O)c2cccnc2)CC3)cn1.O=C(O)C(F)(F)F", "note": "(stereo not drawn)", "values": [{"measurement": "Percent Effect", "setting": "30.3 µM, […]", "value": 56.16, "unit": "%"}]}, {"compound": "Clc1ccccc1-c1cc(CNc2ncnc3c2CCNCC3)no1", "values": [{"measurement": "Percent Effect", "setting": "30.3 µM, […]", "value": 94.85, "unit": "%"}]}, {"compound": "CCCN1CC[C@@H]2[C@@H](CO[C@H]2CNC(=O)c2nccn2C)C1.O=C(O)C(F)(F)F", "values": [{"measurement": "Percent Effect", "setting": "30.3 µM, […]", "value": 42.84, "unit": "%"}]}, {"compound": "CC(=O)N1CCC2(CC1)CN(C(=O)[C@@H]1CSCN1)c1ccc(Cl)cc12.O=C(O)C(F)(F)F", "values": [{"measurement": "Percent Effect", "setting": "30.3 µM, […]", "value": 42.29, "unit": "%"}]}, {"compound": "CCCOc1cccc(-c2nc3c([nH]2)CCNC3)c1", "values": [{"measurement": "Percent Effect", "setting": "30.3 µM, […]", "value": 25.72, "unit": "%"}]}, {"compound": "Cc1noc(C)c1CN1CCOCC12CCN(c1ncccn1)CC2.O=C(O)C(F)(F)F", "values": [{"measurement": "Percent Effect", "setting": "30.3 µM, […]", "value": 49.21, "unit": "%"}]}, {"compound": "CNC(=O)N1CC[C@H]2N(C)CC[C@@]2(C(=O)Nc2ccccc2)CC1", "values": [{"measurement": "Percent Effect", "setting": "30 µM, 30.03 µM", "value": 11.56, "unit": "%"}]}, {"compound": "Cl.c1cc(CC2CCCNC2)nc(NCCc2cnccn2)c1", "note": "(stereo not drawn)", "values": [{"measurement": "Percent Effect", "setting": "30.3 µM, […]", "value": 2.895, "unit": "%"}]}, {"compound": "COc1ccc(C)cc1NC(=O)Nc1cnc(N2CCOCC2)nc1", "values": [{"measurement": "Percent Effect", "setting": "30.3 µM, […]", "value": -26.13, "unit": "%"}]}, {"compound": "COC(=O)C(C)N1CCCc2cc(OC)ccc2C1", "note": "(stereo not drawn)", "values": [{"measurement": "Percent Effect", "setting": "30.3 µM, […]", "value": 8.236, "unit": "%"}]}, {"compound": "CCn1cc(-c2cc(-c3ccn(C)c3)nc(N)c2C#N)cc1C#N", "values": [{"measurement": "Percent Effect", "setting": "30.3 µM, […]", "value": 62.07, "unit": "%"}]}, {"compound": "Cc1ncnc(NCC(C)N(C)c2ccccc2)c1C", "note": "(stereo not drawn)", "values": [{"measurement": "Percent Effect", "setting": "30.3 µM, […]", "value": 57.28, "unit": "%"}]}, {"compound": "O=C(O)C(F)(F)F.O=C([C@H]1COC[C@H]2CN(CC3CCCC3)C[C@H]21)N1CCOCC1", "values": [{"measurement": "Percent Effect", "setting": "30.3 µM, […]", "value": 14.74, "unit": "%"}]}, {"compound": "c1ccc(Oc2cccc(OC34CCCN(CC3)C4)c2)cc1", "note": "(stereo not drawn)", "values": [{"measurement": "Percent Effect", "setting": "30.3 µM, […]", "value": 65.6, "unit": "%"}]}, {"compound": "Cc1nc(N)ncc1C(=O)N1CCCC(CCc2ccc(F)c(F)c2)C1", "note": "(stereo not drawn)", "values": [{"measurement": "Percent Effect", "setting": "30.3 µM, […]", "value": 6.718, "unit": "%"}]}, {"compound": "COc1ccccc1N1CCN(C(=O)CSCC2CC2)C(C)C1", "note": "(stereo not drawn)", "values": [{"measurement": "Percent Effect", "setting": "30.3 µM, […]", "value": -23.1, "unit": "%"}]}, {"compound": "COc1cccc(OC)c1C(=O)N1C[C@@H](CN(C)C)[C@@H](CO)C1", "values": [{"measurement": "Percent Effect", "setting": "30.3 µM, […]", "value": -22.82, "unit": "%"}]}, {"compound": "CCCN(CCOC)C(=O)c1cc(Cn2c(C)nc3ccccc32)[nH]n1", "values": [{"measurement": "Percent Effect", "setting": "30.3 µM, […]", "value": 37.64, "unit": "%"}]}, {"compound": "CCc1nc(C2CCCN2Cc2nc(CCOC)no2)no1", "note": "(stereo not drawn)", "values": [{"measurement": "Percent Effect", "setting": "30 µM, 30.03 µM", "value": 14.38, "unit": "%"}]}, {"compound": "Cc1cnc(CN2CCN(c3nc(C)cs3)C(C)C2)cn1", "note": "(stereo not drawn)", "values": [{"measurement": "Percent Effect", "setting": "30.3 µM, […]", "value": -40.38, "unit": "%"}]}, {"compound": "CN(C)c1ccc(C(=O)N2CCC(c3cc4ncccc4[nH]3)CC2)cc1", "values": [{"measurement": "Percent Effect", "setting": "30.3 µM, […]", "value": -1.505, "unit": "%"}]}, {"compound": "COc1cccc(OCC2CCCN(c3cc(C(N)=O)ccn3)C2)c1", "note": "(stereo not drawn)", "values": [{"measurement": "Percent Effect", "setting": "30.3 µM, […]", "value": 42.88, "unit": "%"}]}, {"compound": "CCN(CC)C(=O)c1ccn(COc2ccccc2)n1", "values": [{"measurement": "Percent Effect", "setting": "30 µM, 30.03 µM", "value": 25.56, "unit": "%"}]}, {"compound": "CC(C)CSCCN1CCCN(S(C)(=O)=O)CC1", "values": [{"measurement": "Percent Effect", "setting": "30.3 µM, […]", "value": 6.004, "unit": "%"}]}, {"compound": "CCN(CCSc1ccccc1)C(=O)c1cn([C@H]2CC[C@@H](N)CC2)nn1", "values": [{"measurement": "Percent Effect", "setting": "30.3 µM, […]", "value": 13.68, "unit": "%"}]}, {"compound": "Cc1cccc(CN2CCc3ncnc(N4CCN(C)CC4)c3CC2)n1.O=C(O)C(F)(F)F.O=C(O)C(F)(F)F", "values": [{"measurement": "Percent Effect", "setting": "30.3 µM, […]", "value": 55.42, "unit": "%"}]}, {"compound": "C/N=C1/c2cc3cc(OC)ccc3n2CCN1C", "values": [{"measurement": "Percent Effect", "setting": "30.3 µM, […]", "value": -16.2, "unit": "%"}]}, {"compound": "O=C(NCCOc1ccc2c(c1)OCO2)C1CC(=O)N(CC2CC2)C1", "note": "(stereo not drawn)", "values": [{"measurement": "Percent Effect", "setting": "30 µM, 30.03 µM", "value": 11.04, "unit": "%"}]}, {"compound": "O=C(O)C(F)(F)F.O=C(c1cocn1)N1C[C@H]2CCC[C@@]2(COc2ccccn2)C1", "values": [{"measurement": "Percent Effect", "setting": "30.3 µM, […]", "value": 20.04, "unit": "%"}]}, {"compound": "Cc1nc(-c2cncnc2C2CCCNC2)no1.Cl.Cl", "note": "(stereo not drawn)", "values": [{"measurement": "Percent Effect", "setting": "30.3 µM, […]", "value": 9.405, "unit": "%"}]}, {"compound": "CCC(C)NC(=O)NCc1cc2n(n1)CCCN(C1CCCCC1)C2", "note": "(stereo not drawn)", "values": [{"measurement": "Percent Effect", "setting": "30.3 µM, […]", "value": 50.3, "unit": "%"}]}, {"compound": "CC(C)COc1cccc(-c2nc3c([nH]2)CCNC3)c1", "values": [{"measurement": "Percent Effect", "setting": "30.3 µM, […]", "value": 95.75, "unit": "%"}]}, {"compound": "CO[C@@H]1CO[C@@]2(CCCN(Cc3nc(C)cs3)C2)C1.O=C(O)C(F)(F)F", "values": [{"measurement": "Percent Effect", "setting": "30.3 µM, […]", "value": 100.6, "unit": "%"}]}, {"compound": "CCN(CCO)C(=O)c1cc(Cn2c(C)nc3ccccc32)[nH]n1", "values": [{"measurement": "Percent Effect", "setting": "30.3 µM, […]", "value": 22.11, "unit": "%"}]}, {"compound": "Cc1cc(C(=O)N2C[C@@H](C(=O)O)[C@H](c3ccccc3C)C2)c(C)o1", "values": [{"measurement": "Percent Effect", "setting": "30 µM, 30.03 µM", "value": -7.821, "unit": "%"}]}, {"compound": "CC(C1CC1)N(C(=O)CNc1ccc(C#N)cc1)C1CC1", "note": "(stereo not drawn)", "values": [{"measurement": "Percent Effect", "setting": "30.3 µM, […]", "value": 26.89, "unit": "%"}]}, {"compound": "COc1ccc(F)cc1C(C(=O)O)N1CCCN(C2CCCC2)CC1", "note": "(stereo not drawn)", "values": [{"measurement": "Percent Effect", "setting": "30.3 µM, […]", "value": 27.32, "unit": "%"}]}, {"compound": "CNS(=O)(=O)c1ccc(CNC(=O)N(C)CC(C)C)cc1", "values": [{"measurement": "Percent Effect", "setting": "30.3 µM, […]", "value": 72.03, "unit": "%"}]}]}
